Hits are enriched below; roughly 2.2% of the tested compounds scored in any of these assays.
Vaccinia mCherry – qHTS for Stage-Specific Inhibitors of Vaccinia Orthopoxvirus: mCherry Reporter Primary qHTS | AID 720579, 2013 | Vaccinia virus mCherry reporter infection, fluorescence | Potency, µM (doses to about 36.5 µM), inactives show at the top dose activity change, negative = inhibition, hits mostly inhibitors | 310,000 tested, 0.63% active; calls by dose curve; tested in A549 cells; note: nearly all actives have a fitted effect of over 35% in size
VACV Venus inh – qHTS for Stage-Specific Inhibitors of Vaccinia Orthopoxvirus: Venus Reporter Primary qHTS; 330,000 tested, 0.46% active; Vaccinia virus Venus reporter expression, fluorescence; Potency, µM (top dose mostly 36.5 µM), inactives show at the top dose activity change, negative = inhibition, most hits filed as inhibitors; calls by dose curve; tested in A549 cells; note: nearly all actives have a fitted effect of over 30% in size
Giardia FBPA inh-1 – qHTS Assay for Inhibitors of Fructose-1,6-bisphosphate Aldolase from Giardia Lamblia | A8B2U2 | 290,000 tested, 0.71% active | purified Giardia FBPA | Potency, µM (doses to about 59.6 µM), without a hit: top-dose activity, negative = inhibition, actives largely listed as inhibitors; note: nearly all actives have a fitted effect of over 55% in size
Target sequence (A8B2U2 whole entry, looked up): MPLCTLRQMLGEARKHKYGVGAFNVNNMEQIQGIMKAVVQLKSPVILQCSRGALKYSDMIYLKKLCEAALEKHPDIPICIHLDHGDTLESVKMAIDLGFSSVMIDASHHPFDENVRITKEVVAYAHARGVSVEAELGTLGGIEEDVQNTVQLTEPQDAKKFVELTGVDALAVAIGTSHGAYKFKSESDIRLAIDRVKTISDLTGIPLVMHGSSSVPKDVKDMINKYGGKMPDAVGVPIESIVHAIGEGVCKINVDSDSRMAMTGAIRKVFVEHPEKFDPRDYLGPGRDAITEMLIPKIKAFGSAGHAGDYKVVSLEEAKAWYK
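40 nM FBPA preincubated 10 min at RT with compound (up to 57.5 uM final), then substrate plus GAPDH/TPI/NAD/arsenate coupling and diaphorase/resazurin added. Fluorescence read after 20 min at RT, 525/598 nm.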
FMDV inh – High Throughput Screening for Foot and Mouth Disease Virus Antivirals | FMDV antiviral cell-based qHTS | Potency, µM (doses to about 57.9 µM), inactives show top-dose activity change, negative = inhibition, most hits filed as inhibitors | 410,000 tested, 1.2% active; calls by dose curve; tested in HEK293T cells; note: read-out not given here; nearly all actives have a fitted effect of over 45% in size
Giardia growth – qHTS Assay for Inhibitors of Fructose-1,6-bisphosphate Aldolase from Giardia Lamblia: Giardia lamblia growth inhibition | Potency, µM (series often up to 57.5 µM), without a hit: at the top dose activity change, negative = inhibition, hits mostly inhibitors | 1,500 tested, 5% active | shares compounds with Giardia FBPA inh-1 | AID 2785, 2010 | Giardia lamblia trophozoite growth inhibition;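 note: trophozoites exposed to compound for 48 h at 37 °C; nearly all actives have a fitted effect of over 70% in size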
Mammalian tox – qHTS Assay for Inhibitors of Fructose-1,6-bisphosphate Aldolase from Giardia Lamblia: Mammalian cellular toxicity | Potency, µM (titrated, usually from 57.5 µM), without a hit: at the highest dose viability change, negative = toxicity, usual class: inhibitors | mammalian cell viability counter-screen, qHTS | shares compounds with Giardia FBPA inh-1 | 1,500 tested, 4% active;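 note: Chinese hamster ovary cells used as mammalian cytotoxicity surrogate; viability measured as cellular ATP by luminescence; compound exposure lasted 48 h before reading; nearly all actives have a fitted effect of over 60% in size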
Giardia FBPA inh-2 – qHTS Assay for Inhibitors of Fructose-1,6-bisphosphate Aldolase from Giardia Lamblia: Primary screen confirmation. shares compounds with Giardia FBPA inh-1. purified Giardia aldolase enzyme activity, qHTS. Potency, µM (titrated, usually from 57.5 µM), for inactives: at the top dose activity change, negative = inhibition, usual class: inhibitors. 1,500 tested, 5% active. AID 2787, 2010; note: nearly all actives have a fitted effect of over 45% in size
Rabbit FBPA inh – qHTS Assay for Inhibitors of Fructose-1,6-bisphosphate Aldolase from Giardia Lamblia: Rabbit FBPA Selectivity | shares compounds with Giardia FBPA inh-1 | Rabbit muscle FBPA enzyme inhibition, selectivity counter-screen | Potency, µM (highest dose often 57.5 µM), inactives show at the highest dose activity, negative = inhibition, actives largely listed as inhibitors | 1,500 tested, 4% active | AID 2794, 2010; note: nearly all actives have a fitted effect of over 60% in size
Target sequence (P00883 whole entry, looked up): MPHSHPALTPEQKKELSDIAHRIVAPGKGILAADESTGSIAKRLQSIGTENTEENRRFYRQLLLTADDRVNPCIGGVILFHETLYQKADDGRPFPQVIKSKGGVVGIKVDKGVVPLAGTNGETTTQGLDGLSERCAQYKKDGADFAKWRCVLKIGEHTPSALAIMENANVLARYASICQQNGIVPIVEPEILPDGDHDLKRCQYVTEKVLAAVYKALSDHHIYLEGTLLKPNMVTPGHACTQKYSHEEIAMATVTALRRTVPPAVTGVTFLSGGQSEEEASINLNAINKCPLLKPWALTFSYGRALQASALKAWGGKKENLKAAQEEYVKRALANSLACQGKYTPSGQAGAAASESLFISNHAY
GAPDH coupling – qHTS Assay for Inhibitors of Fructose-1,6-bisphosphate Aldolase from Giardia Lamblia: Coupling assay counterscreen confirmation. AID 2795, 2010. shares compounds with Giardia FBPA inh-1. Potency, µM (top dose mostly 57.5 µM), for the others: at the highest dose activity change, negative = inhibition, usual class: inhibitors. 1,500 tested, 6% active. GAPDH coupling enzyme counterscreen, biochemical, qHTS; note: nearly all actives have a fitted effect of over 55% in size
* marks the source's active call; other numbers are inactive results; i = inactive; u = inconclusive; x = not tested or not shown; [ ] = dose if it differs, or a comment. Unless noted, calls come from the whole dose curve; as a rule, active = well fitted curve in the direction sought with a large enough effect; inconclusive = small, poorly fitted or top-dose-only effect, or another doubt; inactive = no such curve, though single readings can be large; an effect the other way counts as inactive or inconclusive. % is set by controls: 0 for no effect and ±100 for the full control effect; potency is the fitted concentration of half-maximal effect.

SMILES | Vaccinia mCherry | VACV Venus inh | Giardia FBPA inh-1 | FMDV inh | Giardia growth | Mammalian tox | Giardia FBPA inh-2 | Rabbit FBPA inh | GAPDH coupling
Cc1ccc[n+](CC(=O)Nc2c(Cl)cc(Cl)cc2Cl)c1 | i | -8% | -19% | -14% | x | x | x | x | x
COC(=O)c1sc(NC(=S)NC(=O)c2ccc(F)cc2)nc1C | x | x | 0% | x | x | x | x | x | x
Cc1ccc(NC(=S)N(CCN(C)C)Cc2cccs2)c(C)c1 | -11% | -9% | 14µM* | 7% | -5%[10.4 µM] | -3% | -6% | 4% | 4%
Cc1ccc(C)n1-c1nc(=S)[nH][nH]1 | -10% | -1% | 18µM* | 6% | -3%[10.4 µM] | -8% | 2% | -22% | -21%
O=C(Nc1cccc(C(F)(F)F)c1)Nc1cc(Cl)ccc1C(=O)O | x | x | 1% | x | x | x | x | x | x
CC(C)NCC(=O)Nc1c2c(nc3ccccc13)CCC2 | -1% | -3% | 18µM* | -21% | 9%[10.4 µM] | -7% | 2% | 3% | 12%
Oc1ccc(/C=N/Nc2ccnc3cc(Cl)ccc23)c(O)c1O | -4% | 4% | 14µM* | -11% | -19% | 0% | u | u | u
C/C(=N\N1C(=O)CSC1=S)c1ccc(Br)cc1 | 5% | -1% | 16µM* | -8% | -16% | 6% | -12% | 2% | -6%
CCC(O)CNC(=O)c1cnn(-c2nccc(-c3cc(C)sc3C)n2)c1C1CC1 (configuration not stated) | -25% | -12% | x | 36% | x | x | x | x | x
CNc1c(Br)cc(/C=C2\C=Cc3ccccc32)cc1Br | -5% | 3% | x | x | x | x | x | x | x
S=C(NCCc1ccccc1)Nc1c(Cl)cccc1Cl | -11% | -21% | 10µM* | 23% | -10%[38.3 µM] | -30% | u | u | u
NN1C(=O)/C(=C2/Sc3ccccc3N2CCCS(=O)(=O)O)SC1=S | x | x | 18µM* | 4% | 14%[10.4 µM] | 15% | 11% | 8% | -9%
Cc1nc([N+](=O)[O-])c(Br)n1CC(=O)c1ccc(F)cc1 | u | u | 3% | -25% | x | x | x | x | x
COc1ccc(CNc2ccnc(-c3c(C)noc3C)n2)c(OC)c1 | x | x | -12% | -27% | x | x | x | x | x
N#Cc1c(C#N)c(O)c2ccccc2c1O | x | x | 20µM* | 4% | u | -7% | u | u | u
COc1ccc(Nc2c(-c3ccc(Cl)cc3)nc3cnccn23)cc1OC | -9% | 8% | x | -14% | x | x | x | x | x
NC(=O)NC(=O)CC1S/C(=N/N=C2\CSC(=O)N2)NC1=O (configuration not stated) | i | -8% | 13µM* | -3% | -23% | -1% | -14% | -6% | -13%
O=C(Nc1nnc(-c2cccs2)o1)c1ccc(S(=O)(=O)N2CCOCC2)cc1 | u | u | 14µM* | -14% | -3%[10.4 µM] | -10% | -6% | -1% | -9%
CSc1ccc(/C=N\Nc2nncn2N)cc1 | -6% | -15% | u | 36% | 14%[38.3 µM] | -9% | 2.3µM* | 6.5µM* | 3.3µM*
CCOc1ccc(CN(C)C(=O)CCNC(=O)c2ccco2)cc1 | x | x | x | 2% | x | x | x | x | x
CCn1cc(C(=O)NCc2ccncc2)c(=O)c2cc(F)c(N3CCN(C(=O)c4ccco4)CC3)cc21 | -12%[7.34 µM] | -9%[7.34 µM] | -4% | u | x | x | x | x | x
COc1ccc2c(c1)C(=O)[C@H](OC(=O)NCCOc1ccccc1)[C@@H](c1ccc(OC)c(Br)c1)O2 | x | x | 0% | x | x | x | x | x | x
O=S1(=O)CC/C(=N\O)c2ccccc21 | x | x | 5% | -22% | x | x | x | x | x
O=[N+]([O-])c1ccc(N/N=C/c2ccc[nH]2)cc1 | 5µM* | u | 18µM* | 0% | 0%[10.4 µM] | 1% | -26% | -18% | u
CC(C)(C)c1ccc(OCC(O)CN2CCN(C(=O)c3ccccc3)CC2)cc1 (configuration not stated) | x | x | 14µM* | -25% | -12% | -17% | -8% | -13% | -2%
SMILES | Vaccinia mCherry | VACV Venus inh | Giardia FBPA inh-1 | FMDV inh | Giardia growth | Mammalian tox | Giardia FBPA inh-2 | Rabbit FBPA inh | GAPDH coupling
O=c1cnnc(N/N=C/C2CC=CCC2)[nH]1 (configuration not stated) | -12% | -14% | 20µM* | 17% | u | 17% | 5% | 13% | 5%
NS(=O)(=O)c1ccc(NC(=S)NC2CCCCC2)cc1 | x | x | 10µM* | 6% | -2%[38.3 µM] | u | 40µM* | u | 40µM*
CCN(CC)S(=O)(=O)c1ccc(C)c(NC(=O)CNCCN(C(C)C)C(C)C)c1 | x | x | 14µM* | 3% | 24% | 13% | 7% | 3% | 12%
CCNc1nc(NC(C)C)nc(NS(=O)(=O)c2ccc(C)cc2)n1 | x | x | 28µM* | 85% | -20% | -2% | u | u | 40µM*
CCc1ccc(CN2CCN(C(=O)c3ccco3)CC2)cc1 | i | u | 28µM* | -20% | 10% | 11% | 9% | 1% | 11%
O=C(O)CSc1c(O)c2ccccc2[nH]c1=O | x | x | 18µM* | -1% | u | 1% | -18% | -20% | -18%
COc1ccccc1CNc1ncnc2ccc(-c3ccc(C(=O)N(C)C)cc3)cc12 | x | x | 3% | -3% | x | x | x | x | x
COc1cc2c(C#N)c(N3CCOCC3)nc(N)c2c(N)n1 | x | u | u | -17% | x | x | x | x | x
O=S(=O)(c1cccc2ccccc12)N1CCN(c2nc(-c3cccs3)nc3ccccc23)CC1 | i | -15% | x | x | x | x | x | x | x
COc1cc(-c2cc(C)c3cccc(OC)c3n2)cc2c1OCCN(C(=O)CCn1ccc(C)n1)C2 | -29% | -9% | x | -21% | x | x | x | x | x
CCc1nnc(NC(=O)CSc2nncc(=O)n2N)s1 | x | x | 25µM* | 15% | 31% | 11% | -4% | 7% | 7%
C[N+](C)=C1SCC(C)(/C=N/O)S1 (configuration not stated) | i | -9% | 14µM* | -2% | 58% | -10% | 0% | 12% | 1%

Screening data as filed in PubChem BioAssay.
